Experimental data: PubChem BioAssay AID1159580 (chemical genetic matrix, 2015)
Screen size: about 5,500 compounds; about 2,000 (36%) were called active. Not shown: some 18% with an inconclusive outcome. No stated cut-off is given here; in the data, active means normalized growth mostly below about 0.91 (no sharp cut-off); inconclusive means no clear call, values can overlap the other calls; inactive means mostly above about 0.92. The list shows a part of the results.

Assay: chemical genetic growth profiling, strain panel (AID 1159580);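 further: tested at 20 µM; growth read once vehicle control cultures reached saturation at 30 °C; 1 = growth at the plate median or of vehicle wells; lower values mean less growth of the strain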
Conditions: S. cerevisiae deletion strains, growth OD

Measured: normalized growth

OC(CNCc1ccc(Cl)cc1)CO/N=C\C1=C(Cl)c2cc(Cl)ccc2OC1 (stereo not given)
inactive: locus YAR019C, strain CDC15, active compounds read low 0.962 | locus YBL105C, strain PKC1, active compounds read low 0.981 | locus YBR135W, strain CKS1, active compounds read low 0.981 | locus YBR136W, strain MEC1, active compounds read low 0.957 | locus YBR160W, strain CDC28, active compounds read low 0.988 | locus YDL017W, strain CDC7, active compounds read low 0.986 | locus YDL028C, strain MPS1, active compounds read low 0.975 | locus YDL101C, strain DUN1, active compounds read low 0.987 | locus YDL108W, strain KIN28, active compounds read low 0.967 | locus YDL132W, strain cdc53, active compounds read low 0.979 | locus YDL214C, strain PRR2, active compounds read low 0.925 | locus YDR052C, strain DBF4, active compounds read low 0.989 | locus YDR054C, strain cdc34, active compounds read low 0.98 | locus YDR226W, strain ADK1, active compounds read low 0.97 | locus YDR477W, strain SNF1, active compounds read low 0.974 | locus YER123W, strain YCK3, active compounds read low 0.867 | locus YER133W, strain GLC7, active compounds read low 0.933 | locus YFL009W, strain cdc4, active compounds read low 0.976 | locus YFL029C, strain CAK1, active compounds read low 0.963 | locus YFR003C, strain YPI1, active compounds read low 0.981 | locus YFR019W, strain FAB1, active compounds read low 0.921 | locus YFR028C, strain CDC14, active compounds read low 0.96 | locus YGR040W, strain KSS1, active compounds read low 0.97 | locus YGR052W, strain FMP48, active compounds read low 1 | locus YGR092W, strain DBF2, active compounds read low 0.928 | locus YHR030C, strain SLT2, active compounds read low 0.871 | locus YHR079C, strain IRE1, active compounds read low 0.931 | locus YHR082C, strain KSP1, active compounds read low 0.966 | locus YHR205W, strain SCH9, active compounds read low 0.949 | locus YIL147C, strain SLN1, active compounds read low 0.969 | locus YJL095W, strain BCK1, active compounds read low 0.915 | locus YJL128C, strain PBS2, active compounds read low 0.933 | locus YJL157C, strain FAR1, active compounds read low 0.971 | locus YJR016C, strain ILV3, active compounds read low 0.991 | locus YJR066W, strain TOR1 (second series), active compounds read low 1 | locus YJR066W, strain TOR1, active compounds read low 0.944 | locus YKL048C, strain ELM1, active compounds read low 0.931 | locus YKL067W, strain YNK1, active compounds read low 0.937 | locus YKL101W, strain HSL1, active compounds read low 0.923 | locus YKL193C, strain SDS22, active compounds read low 0.981 | locus YKL203C, strain TOR2, active compounds read low 0.983 | locus YLR113W, strain HOG1, active compounds read low 0.87 | locus YLR133W, strain CKI1, active compounds read low 0.96 | locus YLR403W, strain SFP1, active compounds read low 0.996 | locus YML070W, strain DAK1, active compounds read low 0.924 | locus YMR001C, strain CDC5, active compounds read low 0.985 | locus YMR205C, strain PFK2 (second series), active compounds read low 0.949 | locus YMR277W, strain FCP1, active compounds read low 0.981 | locus YNL006W, strain LST8, active compounds read low 0.99 | locus YNL020C, strain ARK1, active compounds read low 0.963 | locus YNL161W, strain CBK1, active compounds read low 0.983 | locus YNL183C, strain NPR1, active compounds read low 0.932 | locus YNL207W, strain RIO2, active compounds read low 0.97 | locus YNL222W, strain SSU72, active compounds read low 0.979 | locus YNL307C, strain MCK1 (second series), active compounds read low 0.934 | locus YOL078W, strain AVO1, active compounds read low 0.984 | locus YOL136C, strain PFK27, active compounds read low 0.921 | locus YOR061W, strain CKA2, active compounds read low 0.969 | locus YOR119C, strain RIO1, active compounds read low 0.957 | locus YOR231W, strain MKK1, active compounds read low 0.918 | locus YOR329C, strain SCD5, active compounds read low 0.977 | locus YPL031C, strain PHO85, active compounds read low 0.975 | locus YPL153C, strain RAD53, active compounds read low 0.984 | locus YPL204W, strain HRR25, active compounds read low 0.994 | locus YPL209C, strain IPL1, active compounds read low 0.981 | locus YPL256C, strain CLN2, active compounds read low 0.864 | locus YPR025C, strain CCL1, active compounds read low 0.981 | locus YPR106W, strain ISR1, active compounds read low 0.963 | locus YPR111W, strain DBF20, active compounds read low 0.962 | strain NNK1, active compounds read low 0.959 | strain TSCII, active compounds read low 0.979

CC1(C)CCC2=C(O1)c1ccccc1C(=O)C2=O
inactive: locus YAL040C, strain CLN3, active compounds read low 1.02 | locus YER002W, strain NOP16, active compounds read low 1 | locus YGR078C, strain PAC10, active compounds read low 0.977 | locus YMR263W, strain SAP30, active compounds read low 0.956 | locus YNL175C, strain NOP13, active compounds read low 0.973 | locus YNL197C, strain WHI3, active compounds read low 0.926 | locus YNL224C, strain SQS1, active compounds read low 1 | locus YOR083W, strain WHI5 (second series), active compounds read low 0.938
active: locus YAL013W, strain DEP1, active compounds read low 0.879 | locus YCL061C, strain MRC1 (second series), active compounds read low 0.876 | locus YDR150W, strain NUM1, active compounds read low 0.857 | locus YDR363W, strain ESC2, active compounds read low 0.706 | locus YPL055C, strain LGE1, active compounds read low 0.769 | locus YPL241C, strain CIN2, active compounds read low 0.861
